Reference: PubChem BioAssay (NCI)
About 83,000 compounds went through this panel and 20% of them were active in at least one assay; those are over-represented in the sample as a whole.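 Each cell line was grown in a 96-well plate and treated with one concentration of compound for 48 hours. Values below 10 were considered active.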 Activity calls are given as the source filed them.

Columns and labels:
Assay in all cases: NCI-60 one-dose screen, 48 h (100 = growth as untreated, 0 = no growth, -100 = all killed)
Details in all cases: 10 µM unless noted
BT-549 breast = tested on: BT-549 breast
MDA-MB-435 melanoma = tested on: MDA-MB-435 melanoma
SW-620 colon = tested on: SW-620 colon
MCF7 breast = tested on: MCF7 breast
HCT-116 colon = tested on: HCT-116 colon
HCC-2998 colon = tested on: HCC-2998 colon
KM12 colon = tested on: KM12 colon

Measured: growth

CC(=O)Oc1ccc(O)cc1
inactive: BT-549 breast 92.7% | MDA-MB-435 melanoma 106% | SW-620 colon 115% | MCF7 breast 88% | HCT-116 colon 95.3% | HCC-2998 colon 123% | KM12 colon 103%

N#C/C(=C/c1ccc(O)c([N+](=O)[O-])c1)c1nc(-c2ccc([N+](=O)[O-])cc2)cs1
inactive: BT-549 breast 36.3% | MDA-MB-435 melanoma 40.2% | SW-620 colon 54.2% | MCF7 breast 25.8% | HCT-116 colon 33.8% | HCC-2998 colon 30.4% | KM12 colon 36%

C#C[C@@]1(O)[C@@H](CO)O[C@@H](n2ccc3c(N)ncnc32)[C@@H]1O
active: BT-549 breast -8.06% | MDA-MB-435 melanoma -28.9% | SW-620 colon 1.33% | MCF7 breast 3.61% | HCT-116 colon 5.2% | HCC-2998 colon -44.2% | KM12 colon 0.307%

O=C1Nc2ccc(Cl)cc2/C1=N/c1nc(-c2ccc(Cl)cc2)cs1
active: MDA-MB-435 melanoma -82.3% | MCF7 breast 5.81% | HCT-116 colon 3.16% | HCC-2998 colon 9.52% | KM12 colon 1.73%
inactive: BT-549 breast 17.4% | SW-620 colon 12.9%

C=C(C)[C@@H]1CC[C@]2(C(=O)OCCOCCOCC[P+](c3ccccc3)(c3ccccc3)c3ccccc3)CC[C@]3(C)[C@H](CC[C@@H]4[C@@]5(C)CC[C@H](OC(C)=O)C(C)(C)[C@@H]5CC[C@]43C)[C@@H]12
active: BT-549 breast -89.8% | MDA-MB-435 melanoma -91.3% | SW-620 colon -77.9% | MCF7 breast -76% | HCT-116 colon -92.2% | HCC-2998 colon -88.4% | KM12 colon -89.8%

COc1c(O)cc2oc3cc(O[C@@H]4OC(C)[C@@H](O)[C@H](O)C4O)c(CC=C(C)C)c(O)c3c(=O)c2c1CC=C(C)C (some centres undefined)
inactive: BT-549 breast 99.3% | MDA-MB-435 melanoma 97.9% | SW-620 colon 101% | MCF7 breast 76% | HCT-116 colon 94.1% | HCC-2998 colon 94.8% | KM12 colon 87.8%

CCO/C=N/S(=O)(=O)c1cc2c(cc1Cl)NC=NS2(=O)=O
inactive: BT-549 breast 101% | MDA-MB-435 melanoma 97.5% | SW-620 colon 94.9% | MCF7 breast 96.2% | HCT-116 colon 103% | HCC-2998 colon 102% | KM12 colon 107%

CCOC(=O)/C=C1\SC(=Nc2ccc(C#N)cc2)N(CCN2C(=O)/C(=C/C(=O)OCC)SC2=Nc2ccc(C#N)cc2)C1=O
active: SW-620 colon 9.61% | HCT-116 colon 4.59%
inactive: BT-549 breast 32.5% | MDA-MB-435 melanoma 72.6% | MCF7 breast 24.4% | HCC-2998 colon 20.6% | KM12 colon 23.2%

COc1ccc2c(c1)/C(=C1\S/C(=N/c3nnc(C)s3)NC1=O)C(=O)N2Cc1ccc(Cl)cc1
inactive: BT-549 breast 54.6% | MDA-MB-435 melanoma 52.8% | SW-620 colon 49.3% | MCF7 breast 45.8% | HCT-116 colon 31.7% | HCC-2998 colon 34.2% | KM12 colon 28.6%

CCCS(=O)(=O)Nc1ccc(F)c(C(=O)c2c[nH]c3ncc(-c4ccc(OCCCC5CCCCN5)nc4)cc23)c1F (centres undefined)
inactive: BT-549 breast 57.5% | MDA-MB-435 melanoma 25.9% | SW-620 colon 116% | MCF7 breast 69.4% | HCT-116 colon 70% | HCC-2998 colon 108% | KM12 colon 103%

COc1cc(C(C)c2ccc3c(ccn3C)c2)cc(OC)c1OC (centres undefined)
active: MDA-MB-435 melanoma -40.6% | HCT-116 colon 5.43%
inactive: BT-549 breast 12.7% | SW-620 colon 28% | MCF7 breast 14.6% | HCC-2998 colon 23.4% | KM12 colon 10.3%

OCCNc1nc(NCCO)nc(Nc2ccc(C3=NN(c4cc(Cl)cc(Cl)c4)C(c4ccccc4)C3)cc2)n1 (centres undefined)
inactive: BT-549 breast 59.4% | MDA-MB-435 melanoma 49.5% | SW-620 colon 60% | MCF7 breast 16.3% | HCT-116 colon 33.8% | HCC-2998 colon 52.8% | KM12 colon 27.9%

C=C(C)[C@@H]1CC[C@]2(C(N)=O)CC[C@]3(C)[C@H](CC[C@@H]4[C@@]5(C)CCCNC(C)(C)[C@@H]5CC[C@]43C)[C@@H]12
inactive: BT-549 breast 85.2% | MDA-MB-435 melanoma 78.7% | SW-620 colon 75.5% | MCF7 breast 45.3% | HCT-116 colon 55.8% | HCC-2998 colon 98.2% | KM12 colon 79.8%

C=C(C)[C@@H]1CC[C@]2(C(=O)O)CC[C@]3(C)[C@H](CC[C@@H]4[C@@]5(C)C[C@@H](CC#Cc6ccccc6C)C(=O)C(C)(C)[C@@H]5CC[C@]43C)[C@@H]12
inactive: BT-549 breast 43.4% | MDA-MB-435 melanoma 55.5% | SW-620 colon 25.7% | MCF7 breast 15.3% | HCT-116 colon 12.5% | HCC-2998 colon 31.7% | KM12 colon 20.3%

NC(=O)C(O)(c1ccccc1)c1ccccc1
inactive: BT-549 breast 113% | MDA-MB-435 melanoma 103% | SW-620 colon 96% | MCF7 breast 91.5% | HCT-116 colon 103% | HCC-2998 colon 98.5% | KM12 colon 96.9%

COC(=O)CCc1n(Cc2ccc3ccccc3c2)c2ccccc2[n+]1Cc1ccc2ccccc2c1
active: BT-549 breast -7.25% | MDA-MB-435 melanoma -13.5% | MCF7 breast 1.95% | HCT-116 colon 0.405% | HCC-2998 colon -2.47% | KM12 colon -58.7%
inactive: SW-620 colon 12.1%

COc1ccc(C2CC(c3ccc(OC)cc3O)=NN2c2ccc(S(N)(=O)=O)cc2)cc1 (centres undefined)
inactive: BT-549 breast 58.2% | MDA-MB-435 melanoma 36.8% | SW-620 colon 50.6% | MCF7 breast 13.7% | HCT-116 colon 20.5% | HCC-2998 colon 54.4% | KM12 colon 23.7%
